Assay [1] in a line: qHTS assay for small molecules that induce genotoxicity in human embryonic kidney cells expressing luciferase-tagged ATAD5 (AID 651632). Note: nearly all actives have a fitted effect of over 15% in size. A digest of the protocol: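 Reporter cells (HEK293T) express luciferase-tagged ATAD5, a protein that accumulates after DNA damage. Treat 16 hr at 37C/5% CO2, add Amplite, wait 30 min at RT, and read luminescence.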
(In general: In qHTS, concentration-response curves come from the screen itself.)

Assay [2] in a line: qHTS assay for small molecule agonists of the p53 signaling pathway - cell viability (AID 651633; calls by dose curve; note: nearly all actives have a fitted effect of over 30% in size; note: potency is the fitted concentration of half-maximal effect). In a few lines: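 p53RE-bla cells were treated with compound for 16 hours at 37 C. Cytotoxicity was then measured as CellTiter-Glo luminescence after 30 min at room temperature.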
The nature of assay [3]: qHTS assay for small molecule disruptors of the mitochondrial membrane potential - cell viability (AID 720634; calls by dose curve;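 note: human HepG2 liver cancer cells; series mostly up to about 83 µM; nearly all actives have a fitted effect of over 20% in size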). In a few lines:
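Measuring cytotoxicity alongside mitochondrial potential, the screen quantified ATP by luminescence in HepG2 cells after 1 hr compound incubation and a 30 min room-temperature CellTiter-Glo step.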

The nature of assay [4]: qHTS assay to test for compound auto fluorescence at 590 nm (red) in HepG2 cells (AID 720674). A digest of the protocol: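 Seeding: 2,000 HepG2 cells/well, MEM/10% FBS, overnight 37 C. Dosing: compound vs DMSO. Incubation: 1 hr, 37 C, 5% CO2. Read: fluorescence 540 ex/590 em, Rose Bengal sodium as red reference.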
A short description of assay [5]: qHTS assay to test for compound auto fluorescence at 535 nm (green) in HepG2 cells (AID 720675).
Assay [6] can be described thus: qHTS assay to test for compound auto fluorescence at 460 nm (blue) in HEK293 cells (AID 720678). In a few lines: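 Measured: blue fluorescence (Ex 405/Em 460 nm) of compound-treated HEK293 cells, incubated overnight at 37C with 5% CO2 and scaled to triamterene equivalents.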
Assay [7] in a line: qHTS assay to test for compound auto fluorescence at 590 nm (red) in HEK293 cells (AID 720679). In a few lines:
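Using HEK293 cells at 2,000 per well, the screen added 23 nL of each compound after cell attachment and incubated overnight (37C, 5% CO2). The plate reader then captured red-label fluorescence, Ex/Em 540/590nm.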

Assay [8] in a line: qHTS assay to test for compound auto fluorescence at 535 nm (green) in HEK293 cells (AID 720680).
The nature of assay [9]: qHTS assay to test for compound auto fluorescence at 460 nm (blue) in HEK293 cell free culture (AID 720681). A digest of the protocol:
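Compounds were added to cell-free DMEM with 10% FBS and fluorescence read directly. The blue channel used 405 nm excitation and 460 nm emission, with triamterene as the reference fluorophore.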

The nature of assay [10]: qHTS assay to test for compound auto fluorescence at 535 nm (green) in HEK293 cell free culture (AID 720682). In a few lines: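 Cell-free medium (DMEM, 10% FBS) receives compound or DMSO by pintool. Plate read directly at Ex 485/Em 535 nm. Signal converted to fluorescein equivalency.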
Assay [11] in a line: qHTS assay to test for compound auto fluorescence at 590 nm (red) in HepG2 cell free culture (AID 720684). A digest of the protocol:
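Compound was pinned into wells holding MEM with 10% FBS and no cells, and red fluorescence was read at Ex/Em 540/590 nm. Signal is expressed as auto fluorescence equivalency relative to Rose Bengal sodium.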

A short description of assay [12]: qHTS assay to test for compound auto fluorescence at 460 nm (blue) in HepG2 cell free culture (AID 720685). A digest of the protocol: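 Compound (23 nL) or DMSO pinned into cell-free MEM with 10% FBS; blue fluorescence read at 405/460 nm excitation/emission, expressed as auto-fluorescence equivalency to triamterene.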
The nature of assay [13]: qHTS assay to test for compound auto fluorescence at 535 nm (green) in HepG2 cell free culture (AID 720686).
A short description of assay [14]: qHTS assay to test for compound auto fluorescence at 460 nm (blue) in HepG2 cells (AID 720687). A digest of the protocol: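 HepG2 cells in MEM with 10% FBS, attached overnight at 37 C, were exposed to compound or DMSO for 1 hr at 37 C, 5% CO2. Blue fluorescence was read at 405/460 nm, with triamterene as reference fluorophore.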
The target of assay [15] is Glucocorticoid receptor (Homo sapiens) (UniProt P04150). The assay is described as follows: qHTS assay to identify small molecule agonists of the glucocorticoid receptor (GR) signaling pathway (AID 720691; active = well fitted activation curve with a large enough effect in the signal ratio in the repeat runs, not every such curve was filed as active; the % refers to the signal ratio). In a few lines:
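Reporter read-out: fluorescence intensity following 2 h room-temperature LiveBLAzer B/G FRET substrate loading. Prior step: GR-bla HeLa cells held 4 h, then treated 18 h at 37 C.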

Assay [16] shares this target. The assay is described as follows: qHTS assay to identify small molecule antagonists of the glucocorticoid receptor (GR) signaling pathway (AID 720692; active = well fitted inhibition curve with a large enough effect in the signal ratio in the repeat runs, not every such curve was filed as active; the % refers to the signal ratio). In a few lines:
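Dexamethasone (5 nM final) stimulated a stably integrated GRE-beta-lactamase reporter in HeLa cells during 18 h co-incubation with compounds; signal was quantified as fluorescence intensity of B/G FRET substrate after 2 h.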

Assay [17] in a line: qHTS assay for small molecules that induce genotoxicity in human embryonic kidney cells expressing luciferase-tagged ATAD5 - cell viability (AID 651634; calls by dose curve; note: nearly all actives have a fitted effect of over 25% in size). In a few lines: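 Seeding of 2,000 HEK293T ATAD5-luciferase cells per well preceded pin-tool compound transfer. Plates sat 15.5 hr at 37C under 5% CO2, then fluorescence was read after 30 min with CellTiter-Fluor.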
Assay [18] in a line: qHTS assay to test for compound auto fluorescence at 590 nm (red) in HEK293 cell free culture (AID 720683). A digest of the protocol:
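Cell-free wells of DMEM with 10% FBS received compound, and intrinsic fluorescence was read at excitation/emission 540/590 nm. Values expressed as equivalence to Rose Bengal sodium.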

Assay [19] is described as follows: qHTS assay for small molecule disruptors of the mitochondrial membrane potential (AID 720635). In a few lines: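 HepG2 cells exposed to compound 1 hr at 37C, then Mito-MPS dye 30 min. Ratio read of aggregate (540/590 nm) versus monomer (490/535 nm) fluorescence.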

Unmarked numbers belong to inactive results. Inconclusive results are not listed. Activity calls are given as the source filed them. Unless noted, calls come from the whole dose curve; as a rule, active = well fitted curve in the direction sought with a large enough effect in the repeat runs; inconclusive = weak or mixed curves; inactive = no such curve, though single readings can be large; an effect the other way counts as inactive or inconclusive.

Sequence of Glucocorticoid receptor (Homo sapiens) (P04150 whole entry, looked up): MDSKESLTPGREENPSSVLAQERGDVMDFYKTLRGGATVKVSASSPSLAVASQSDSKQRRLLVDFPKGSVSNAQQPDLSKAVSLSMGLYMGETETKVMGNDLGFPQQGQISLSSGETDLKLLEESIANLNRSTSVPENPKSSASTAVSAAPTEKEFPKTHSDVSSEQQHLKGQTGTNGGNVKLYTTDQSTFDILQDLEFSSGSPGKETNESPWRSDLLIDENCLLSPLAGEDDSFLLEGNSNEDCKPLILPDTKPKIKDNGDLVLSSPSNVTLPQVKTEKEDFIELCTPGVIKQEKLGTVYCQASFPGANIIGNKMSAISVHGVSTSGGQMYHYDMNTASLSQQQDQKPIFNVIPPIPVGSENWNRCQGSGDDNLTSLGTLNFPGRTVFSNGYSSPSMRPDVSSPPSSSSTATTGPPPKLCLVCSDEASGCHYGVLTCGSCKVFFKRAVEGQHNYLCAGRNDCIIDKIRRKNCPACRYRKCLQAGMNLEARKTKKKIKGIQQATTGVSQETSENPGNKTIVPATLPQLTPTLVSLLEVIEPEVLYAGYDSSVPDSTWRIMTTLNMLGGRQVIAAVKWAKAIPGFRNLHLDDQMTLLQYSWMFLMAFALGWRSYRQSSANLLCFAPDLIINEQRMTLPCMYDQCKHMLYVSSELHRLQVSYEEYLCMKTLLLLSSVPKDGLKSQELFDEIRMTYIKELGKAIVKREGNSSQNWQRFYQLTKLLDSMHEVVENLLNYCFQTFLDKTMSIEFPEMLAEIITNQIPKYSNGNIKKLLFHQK

In the case of `O=C(N/N=C/c1ccc([N+](=O)[O-])o1)c1cc([N+](=O)[O-])cc([N+](=O)[O-])c1O`, the Potency entry in assay [1], in assay [3], in assay [15] and in assay [16] was “inactive” in each case. Also, the Potency in assay [2] is 26.6 µM (active). Moreover, the result in [4], in assay [5], in assay [6], in [7], in [8] and in assay [9] was inactive. In addition, the compound was classed as inactive in assay [10], in assay [11], in assay [12], in [13] and in assay [14].
In the case of `CCCC[N+](CCCC)(CCCC)CCCC`, the Potency result in [1], in assay [2], in assay [17] and in [15] was “inactive” each time. Also, the compound was called inactive in assay [4], in [5], in assay [7], in assay [8], in assay [9] and in [10]. Besides, the compound was classed as inactive in assay [18], in assay [11], in assay [12], in assay [13] and in assay [14].
Take `O=S(=O)(c1ccccc1)c1ccccc1`: the Potency entry in assay [1], in assay [2] and in [17] was “inactive” in each case. Further, the outcome in [4], in [5], in assay [6], in assay [7], in assay [8] and in [9] was inactive. The result in assay [10], in [18], in assay [11], in [12], in assay [13] and in assay [14] was inactive.
Consider `C=CCSSCC=C`, for which the Potency result in [1], in assay [2] and in assay [17] was “inactive” each time. Further, the compound was called inactive in assay [4], in assay [5], in assay [7], in assay [8], in [9] and in assay [10]. Besides, the compound was called inactive in assay [18], in assay [12], in assay [13] and in assay [14].
On to `O=C(O)COc1cc(Cl)c(Cl)cc1Cl`, for which the Potency entry in [1], in [2], in [17], in [15] and in assay [16] was “inactive” in each case. Besides, the result in [4], in assay [5], in [6], in assay [7], in assay [8] and in assay [9] was inactive. Further, the compound was classed as inactive in assay [10], in [18], in assay [11], in assay [12], in assay [13] and in [14].
Turning to `CC[N+]1(CCOC(=O)C(O)(c2ccccc2)c2ccccc2)CCCCC1`, the Potency entry in assay [1], in assay [2], in assay [17] and in [15] was “inactive” in each case. In addition, the call in assay [4], in [5], in assay [7], in assay [8], in assay [9] and in assay [10] was inactive. In addition, the result in assay [18], in assay [11], in assay [12], in [13] and in assay [14] was inactive.
As to `C1CS1`, the Potency result in [1], in assay [2], in assay [17] and in [3] was “inactive” throughout. Besides, the result in assay [5], in assay [7], in assay [8], in assay [9], in assay [10] and in [18] was inactive. The result in [11], in assay [12], in [13] and in assay [14] was inactive.
For `O=C(N[C@H]1CN2CCC1CC2)c1ccc2c(c1)OCCO2`, the Potency result in assay [1], in [2], in assay [17], in assay [19], in assay [15] and in assay [16] was “inactive” throughout. Also, the result in [4], in [5], in assay [6], in [7], in assay [8] and in assay [9] was inactive. The compound was called inactive in assay [10], in [18], in [12], in [13] and in [14].

The record behind these values is PubChem BioAssay (Tox21).
